Most compounds without a hit are left out; they make up all but 12% or so of the library.
HP1b chromo inh = inhibitors of HP1-beta chromodomain binding to methylated histone tails; P83916; AlphaScreen HP1-beta / biotin-H3K9me3 peptide binding; AID 540317; actives 0.56% (n = 390,000); Potency, µM (highest dose often 114 µM), actives largely listed as inhibitors; also: nearly all actives have a fitted effect of over 70% in size
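HP1-beta protein (50 nM final) preincubated 30 min at room temperature with biotinylated H3(1-18)K9me3 peptide (50 nM) in PBS pH 7.4, 0.01% Tween-20, then compound added for 30 min. AlphaScreen streptavidin donor/nickel chelate acceptor beads (10 ug/mL final), 30 min dark, luminescence read.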
Sfp PPTase inh = inhibitors of Bacillus subtilis Sfp phosphopantetheinyl transferase; Q9F4F7; Biochemical Sfp PPTase activity, qHTS; Potency, µM, usual class: inhibitors; actives 3.5% (n = 310,000); AID 1490;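 also: the enzyme is Sfp with the accession as filed and its product quenches rhodamine fluorescence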
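Buffer: 50 mM Hepes-Na pH 7.6, 10 mM MgCl2, 0.01% Nonidet P-40, 0.01% BSA. Enzyme 15 nM, pre-exposed to compound 15 min; substrates then added and fluorescence change tracked over 30 min.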
BAZ2B block = BAZ2B (human) inhibition; Potency, µM (top dose mostly 114 µM), actives largely listed as inhibitors; AlphaScreen BAZ2B-H3K14Ac peptide displacement; actives 4.4% (n = 360,000); AID 504333; also: nearly all actives have a fitted effect of over 60% in size
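Multi-concentration screen (max 110 uM) measuring displacement of acetylated histone H3 peptide from BAZ2B by AlphaScreen, using 50 nM protein, 50 nM peptide and 10 ug/mL streptavidin donor plus Ni-chelate acceptor beads.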
G9a inh = G9a (human) methyltransferase inhibition; Q96KQ7; G9a H3K9 monomethylation, AlphaScreen, 2 h; Potency, µM (titrated, usually from 102 µM), most hits filed as inhibitors; actives 8.8% (n = 350,000); AID 504332; also: nearly all actives have a fitted effect of over 75% in size
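Compounds were preincubated with 20 nM G9a for 15 min, after which biotinylated H3K9 peptide (500 nM) and SAM (20 uM) started a 2 h room-temperature reaction. Monomethylated product was quantified by antibody-based AlphaScreen chemiluminescence.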
JMJD2A Tudor inh = inhibitors of human JMJD2A Tudor domain. O75164. AlphaScreen JMJD2A-Tudor / H3K4me3 peptide binding. Potency, µM (doses to about 114 µM), actives largely listed as inhibitors. actives 4.4% (n = 390,000). AID 504339; also: nearly all actives have a fitted effect of over 50% in size
TDP1 inh = blocks human tyrosyl-DNA phosphodiesterase 1; Q9NUW8; recombinant TDP1, AlphaScreen DNA substrate cleavage; Potency, µM (series often up to 130 µM), actives largely listed as inhibitors; actives 0.28% (n = 350,000); AID 485290; also: nearly all actives have a fitted effect of over 40% in size
Target sequence (Q9NUW8 whole entry, looked up): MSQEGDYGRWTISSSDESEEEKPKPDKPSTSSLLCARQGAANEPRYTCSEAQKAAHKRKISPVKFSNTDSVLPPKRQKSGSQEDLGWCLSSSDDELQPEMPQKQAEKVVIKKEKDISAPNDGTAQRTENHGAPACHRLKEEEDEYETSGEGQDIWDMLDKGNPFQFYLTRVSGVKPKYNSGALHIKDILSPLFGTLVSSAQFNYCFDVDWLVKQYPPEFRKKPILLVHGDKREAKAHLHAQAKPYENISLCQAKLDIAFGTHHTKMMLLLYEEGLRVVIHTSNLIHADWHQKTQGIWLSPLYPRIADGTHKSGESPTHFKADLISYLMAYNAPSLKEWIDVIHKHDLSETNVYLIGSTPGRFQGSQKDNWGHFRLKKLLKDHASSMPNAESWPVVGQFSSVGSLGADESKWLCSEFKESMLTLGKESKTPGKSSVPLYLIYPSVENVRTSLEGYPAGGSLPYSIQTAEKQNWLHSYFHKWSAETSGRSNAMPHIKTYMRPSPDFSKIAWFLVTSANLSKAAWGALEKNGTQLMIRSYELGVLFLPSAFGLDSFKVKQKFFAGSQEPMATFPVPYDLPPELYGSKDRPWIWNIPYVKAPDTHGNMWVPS
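AlphaScreen read-out: signal falls as enzyme removes the 3' tyrosine-FITC from a 5'-biotinylated DNA oligo (15 nM, 5 min, RT). Enzyme was E. coli-made recombinant Tdp1 at 1 nM, exposed to compound for 15 min beforehand; beads 10 ug/ml, 10 min.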
A number is an active result; – = inactive; ? = inconclusive; · = not tested or not shown; ! = a repeat was not active; [ ] = dose if it differs, or a comment. Calls follow the shape of the dose curve; as a rule, active = well fitted curve in the direction sought with a large enough effect; inconclusive = small, poorly fitted or top-dose-only effect, or another doubt; inactive = no such curve, though single readings can be large; an effect the other way counts as inactive or inconclusive.

SMILES	HP1b chromo inh	Sfp PPTase inh	BAZ2B block	G9a inh	JMJD2A Tudor inh	TDP1 inh
CC1(C)CC(N=C2C([N+](=O)[O-])=CC=C3C2=NC2(CCCCC2)N3O)CC(C)(C)N1	–	–	–	·	–	·
Cc1ccc(C2(CCNCc3ccc(N(C)C)cc3)CCOC(C(C)C)C2)cc1 (centres undefined)	?	–	35µM	?	40µM	–
CCOc1ccc2nc(/N=C/c3c(C)[nH]n(-c4ccccc4)c3=O)sc2c1	?	10µM	–	25.1µM	–	–
Cc1cc(=O)n2nc(N3CCCC(C(=O)NCc4cccc(Br)c4)C3)sc2n1 (centres undefined)	–	–	–	–	–	–
Cc1cc2[nH]c3c(=O)n(Cc4ccccc4F)ncc3c2s1	·	·	·	·	?	–
COc1ccc(-c2nc(CSCC(=O)NC3CC3)c(C)o2)cc1OC	–	–	–	–	–	–
Cc1ccc(CNC(=O)Nc2cccs2)cc1	–	17.8µM	–	?	–	–
Cc1ccc(OCC(O)CN2CCN(CC(O)COC(C)C)CC2)c(C(C)(C)C)c1 (centres undefined)	–	–	–	–[12.7 µM]	–	–
CC(C)(C)c1ccc(OCCCn2ccnc2)cc1	?	–	50µM	22µM	25µM	–
Cc1ccccc1-n1c(-c2ccco2)n[nH]c1=S	–	–	–	7.1µM	3.2µM	–
COc1ccc(C2c3[nH]c4ccccc4c3CCN2Cc2cccn2-c2ncccn2)cc1C (centres undefined)	?	56µM	35µM	–[0.501 µM]	?	–
COc1cccc(-c2nc(NCC3CCCO3)c3ccccc3n2)c1O (centres undefined)	–	–	?	?	?	–
COc1cc(C(C)=O)ccc1OCC(=O)N(CCC1=CCCCC1)c1c(N)n(Cc2ccccc2)c(=O)[nH]c1=O	–	·	–	–[2.33 µM]	–	·
CCN(CC)c1ccc(NC(=O)CCS(=O)(=O)c2ccc(Br)cc2)c(C)c1	13µM	–	11µM	10µM	11µM	·
O=S(=O)(c1nccs1)N1CCN(c2nc(-c3cccs3)nc3ccccc23)CC1	–	·	·	·	–	–
CCc1ccc2c(COC(=O)C3CC(=O)N(CCc4ccccc4)C3)cc(=O)oc2c1 (centres undefined)	–	·	–	–	–	–
CCN1/C(=C2\SC(=S)N(Cc3ccccc3)C2=O)Sc2ccccc21	–	–	–	–	–	–
CC(=O)N1c2ccc(S(=O)(=O)NCCc3ccc(S(N)(=O)=O)cc3)cc2CC1C (centres undefined)	–	–	–	·	–	–
CCc1ccc(OCC(=O)N(Cc2ccc(C)o2)C2CCS(=O)(=O)C2)cc1 (centres undefined)	–	·	–	–	56.2µM	–
O=C(CNC1=NCCC1)c1ccc(Cl)cc1	–	–	–	28.2µM	–	–
O=C1CCC2S/C(=C/Nc3ccc(C(F)(F)F)cc3)C(=O)N12 (centres undefined)	–	22µM	?	?	–[11.4 µM]	–
c1ccc2c(c1)nc(Nc1ccc(N3CCCCC3)cc1)c1nncn12	?	–	28µM	16µM	45µM	–
Cc1ccc(Nc2c([N+](=O)[O-])ccc3c2=NC2(CCCCC2)N=3)cc1	?	–	3.5µM	4.5µM	?	–
O=C(CSCc1cnn(-c2ccccc2)c1-n1cccc1)N1CCN(Cc2ccccc2)CC1	–	–	?	40µM	?	–
O=C(NCc1ccccc1Cl)c1ccc2c(c1)NC(=O)C(CS(=O)(=O)Cc1ccc(Cl)cc1)N2 (centres undefined)	–	·	–	28µM	?	–
SMILES	HP1b chromo inh	Sfp PPTase inh	BAZ2B block	G9a inh	JMJD2A Tudor inh	TDP1 inh
COc1ccc(CNS(=O)(=O)c2ccc3c(c2)NC(=O)CS3)cc1	–	–	–	–	–	–
Cc1ccc2c(c1)NC(=O)c1cccc([N+](=O)[O-])c1CO2	·	–	–	50.1µM	·	–
COCCn1c(-c2cccs2)csc1=Nc1cccnc1	–	?	45µM	?	?	–
CCc1ccc2oc(=O)cc(CN3CCN(c4ccc(F)cc4)CC3)c2c1	–	–	–	50µM	–	–
COc1ccc(OC)c(CCNC(=O)CCn2c(=O)c3cccn3c3ccc(F)cc32)c1	–	·	–	–	–	–
O=C(NCCc1ccc(F)cc1)C(=O)NCC(c1ccco1)S(=O)(=O)c1cccs1 (centres undefined)	–	·	–	–	–	–
Cc1ccc(S(=O)(=O)NC(=O)c2cccc(N(C)C)c2)cc1	–	·	·	·	–	–
O=C(Nn1c(COc2ccccc2)nc2ccccc2c1=O)C(Cl)(Cl)Cl	–	–	–	50µM	–	·
Cn1cnc(S(=O)(=O)N2CCN(c3ccc(F)cc3)CC2)c1	–	–	–	–	–	–
O=c1[nH]c(=S)[nH]cc1S(=O)(=O)c1cccc(Cl)c1	–	–	–	40µM	–	·
NC(=O)[C@H]1O[C@@H](O)[C@H](O)[C@@H](O)[C@@H]1O	·	–	·	?	·	·
COc1ccc(-c2c[n+]3c4n2CCCCC4=C(c2ccc(Br)cc2)C3)cc1	–	45µM	40µM	8.9µM	56µM	–
COc1ccccc1NS(=O)(=O)c1cc(NC(=O)c2sccc2C)ccc1N1CCOCC1	–	–	–	–[12.7 µM]	–	–
CCn1c(C)c(C(C)=O)c(N2CCN(c3ccccc3)CC2)nc1=S	–	56µM	–	–	–	–
O=C(c1ccc2ccccc2n1)N1CCN(c2ccccc2O)CC1	–	–	–	45µM	–	–
CC(=O)OCC(NC(=O)C(COCc1ccccc1)NC(=O)OC(C)(C)C)C1OC(n2ccc(=O)[nH]c2=O)C(OC(C)=O)C1OC(C)=O (centres undefined)	–	–	·	·	–	–
Cc1[nH]c2ccc(C(=O)N3CCCCC3)cc2c1C	–	–	–	–	–	–
Cc1oc2ccc(O)c(CN3CCN(Cc4ccccc4)CC3)c2c1C(=O)Nc1ccccc1	–	·	–	?	?	–
Cc1ccc(O)c(C(=O)c2cnc3c(c2)c(-c2ccc(F)cc2)c(C#N)c(=O)n3C)c1	–	?	–	–	–	–
CN(C)c1ccc(NC(=O)CCCCCn2nnc3ccccc3c2=O)cc1	–	–	–	50µM	–	·
C=CCN(c1ccc(C(=O)Nc2ccc(NC(C)=O)cc2)cc1)S(C)(=O)=O	–	–	–	–	14µM	–
COc1ccccc1C(=O)Nc1cc2c(cc1N1CCOCC1)n(C)c(=O)n2C	–	·	–	–	–	–
COc1ccc(-n2c(COc3ccc4c(c3)OCO4)nnc2SCC(=O)O)cc1	–	–	–	50µM	–	–
COc1ccccc1N1CCN(CC2CN3C(=O)N(C)c4ccccc4C3=N2)CC1 (centres undefined)	·	–	·	–	·	–
N#Cc1c(-n2ncnc2-c2ccc(F)cc2)sc2c1CCCCC2	?	·	7.1µM	?	?	–[12.3 µM]
